Source: PubChem
The list is not random: actives were taken first. Their share in the collection is about 2.1%.
Rce1 inhib: yeast Rce1p protease inhibitors, primary screen, biochemical, fluorescence, cell-free homogeneous. CAAX prenyl protease 2 (Saccharomyces cerevisiae (strain ATCC 204508 / S288c)), Q03530. yeast membranes, quenched prenylated peptide cleavage fluorescence. calls only. 0.27% of 290,000 active. AID 2563, 2010;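 active means fall in fluorescence gain of 50% or more versus controls, with final raw signal at or below 3038400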;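 further: plate controls were neutral control wells for no effect and wells lacking membranes for full effect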
PLC-beta3 inh: human PLC-beta3 inhibitors, primary screen, biochemical, fluorescence; AID 720704, 2013; 1-phosphatidylinositol 4,5-bisphosphate phosphodiesterase beta-3 (Homo sapiens), Q01970; inhibition, % at 12.2 µM; Purified PLC-beta3, fluorogenic substrate; 0.18% of 370,000 active; in the data active means inhibition above about 11%;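 further: 0% = median of compound wells on plate and 100% = full blocker control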
ADAM10 inh: human ADAM10 inhibitors, primary screen, biochemical, QFRET, HTS; Disintegrin and metalloproteinase domain-containing protein 10 (Homo sapiens), O14672; recombinant ADAM10, EDANS/DABCYL FRET peptide cleavage, 3 h; inhibition, % at 7 µM; 0.62% of 370,000 active; AID 720582, 2013;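 active means inhibition above a per-campaign cutoff equal to the mean of compounds falling between control-based bounds plus 3 SD, cut at about 20% in these data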;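 further: 0% = DMSO wells while the 100% control is not disclosed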
ADAM17 inh: ADAM17 inhibitors, primary screen, biochemical, QFRET | AID 720648, 2013 | inhibition, % at 6.95 µM | 0.83% of 370,000 active | recombinant ADAM17, EDANS/DABCYL FRET peptide cleavage | Disintegrin and metalloproteinase domain-containing protein 17 (Homo sapiens), P78536;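 active means inhibition above the mean of compounds lying between control limits plus 3 SD, set per campaign, cut at about 8.5% in these data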;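 further: 0% = DMSO-only wells as the low control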
Target sequence (P78536 215-824 limits assumed): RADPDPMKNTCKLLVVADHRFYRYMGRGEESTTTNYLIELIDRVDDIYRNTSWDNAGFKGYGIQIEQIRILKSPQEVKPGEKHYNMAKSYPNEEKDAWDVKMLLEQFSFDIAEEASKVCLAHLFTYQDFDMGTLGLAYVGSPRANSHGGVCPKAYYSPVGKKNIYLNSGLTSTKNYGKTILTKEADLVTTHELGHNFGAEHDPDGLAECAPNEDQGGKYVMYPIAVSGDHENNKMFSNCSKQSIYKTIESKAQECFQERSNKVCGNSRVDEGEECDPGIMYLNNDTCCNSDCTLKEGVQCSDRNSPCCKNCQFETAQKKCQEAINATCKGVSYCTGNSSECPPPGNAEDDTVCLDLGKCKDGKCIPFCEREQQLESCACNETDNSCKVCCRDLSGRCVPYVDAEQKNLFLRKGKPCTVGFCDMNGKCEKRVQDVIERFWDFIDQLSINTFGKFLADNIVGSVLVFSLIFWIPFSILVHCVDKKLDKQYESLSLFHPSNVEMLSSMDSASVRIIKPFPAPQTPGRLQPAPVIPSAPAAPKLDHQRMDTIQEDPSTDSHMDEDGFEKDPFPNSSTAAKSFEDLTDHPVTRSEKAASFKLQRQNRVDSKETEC
PLC-gamma1 inh: PLC-gamma1 enzyme inhibitors, primary screen, biochemical, fluorescence, purified enzyme | 0.84% of 370,000 active | fluorogenic substrate | inhibition, % at 12.2 µM | 1-phosphatidylinositol 4,5-bisphosphate phosphodiesterase gamma-1 (Homo sapiens), P19174; in the data active means inhibition above about 9.5%
ADAM10 confirm: human ADAM10 inhibitors, confirmation, biochemical, QFRET, triplicate | shares compounds with ADAM10 inh | ADAM10 QFRET peptide cleavage, EDANS fluorescence | inhibition, % at 6.95 µM | 1% of 2,100 active;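 active means inhibition above about 20% chosen separately for each screening run, limit read from the data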;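 further: 0% = DMSO wells and 100% = marimastat wells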
ADAM17 counter: ADAM17 inhibitors, counter-screen for ADAM10 exosite inhibitor project, biochemical, QFRET, high throughput | shares compounds with ADAM10 inh | ADAM17 QFRET peptide cleavage, EDANS fluorescence | inhibition, % at 6.95 µM | 0.5% of 2,100 active;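 active means mean triplicate inhibition above the solvent-only control wells' mean plus 3 SD, cut at about 12% in these data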;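 further: 0% = DMSO wells and 100% = marimastat wells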
* marks the source's active call; other numbers are inactive results; i = inactive; nt = not tested or not shown.

SMILES	Rce1 inhib	PLC-beta3 inh	ADAM10 inh	ADAM17 inh	PLC-gamma1 inh	ADAM10 confirm	ADAM17 counter
COc1ccc(-c2nc(CN3CCN(Cc4ccccc4)CC3)c(C)o2)cc1	i	-2.7	79.5*	-2.1	1.3	2.3	1.4
CN1CCN(S(=O)(=O)c2cccc(C(=O)Oc3cccc(Br)c3)c2)CC1	i	-4.7	0.9	-1.2	0.5	nt	nt
COC(=O)c1cc(NC(=O)Nc2cccc(Cl)c2)ccc1Cl	i	2.2	20.2*	8.2	-0.8	5.9	1.0
c1ccc(SC23CCCCN(CCC2)[C@]32CO2)cc1 (some centres not stated)	nt	-6.3	-18.5	-5.1	-4.4	nt	nt
Cc1ccc(-n2ncc3c(SCc4ccccn4)ncnc32)c(C)c1	i	-7.1	5.0	-1.9	0.8	nt	nt
COC(=O)[C@]12C[C@H](CC(=O)NCc3cccc4ccccc34)C(=O)N(CCc3ccc(OC)c(OC)c3)C1=C[C@H](C(C)(C)C)O[C@@H]2C	nt	6.1	21.7*	7.1	3.5	9.9	2.6
CC1(C)C=Cc2c(ccc3c2OC[C@H](c2ccc(O)cc2O)C3)O1	nt	-0.7	28.0*	8.4	0.3	12.6	3.5
CCOC(=O)c1c(N)sc2c(OCC)c(Br)ccc12	i	0.6	22.7*	4.8	-0.7	6.0	2.8
COc1ccc(CNc2ncnc3sccc23)cc1	i	-13.4	2.6	1.8	-2.0	nt	nt
C#Cc1ccc([C@@H]2C=C(C(=O)N3CCN(Cc4ccccc4)CC3)O[C@H](OCC)[C@H]2CCCO)cc1	i	3.2	24.3*	4.3	0.0	3.4	0.6
Nc1nnnn1/N=C/c1ccccc1OCc1ccc(Cl)cc1	i	-0.2	-5.0	1.4	4.3	nt	nt
CCOC(=O)N1CCN(C(=O)C[C@H]2C[C@@]3(C(=O)OC)C(=C[C@H](C4CCCC4)O[C@@H]3C)N(Cc3cccc4ccccc34)C2=O)CC1	nt	0.9	23.6*	7.7	3.6	7.7	1.6
COc1ccccc1N(C)C(=O)c1cc(S(=O)(=O)N2CCCC2)cn1C	i	-0.7	-11.2	-4.4	-0.2	nt	nt
CCC(C#Cc1ccccc1)N(C)C(N)=NC(=O)/C=C/c1ccccc1 (configuration not stated)	nt	-3.4	0.0	0.0	-1.2	nt	nt
NNC(=O)c1cccc(COc2ccccc2Br)c1	i	4.1	24.0*	4.5	2.8	1.2	0.5
CCN(c1ccccc1)S(=O)(=O)c1cc(C(=O)Nc2ccc(F)c(F)c2)ccc1F	i	2.1	25.7*	8.5	1.2	7.7	3.1
CCN(CC)S(=O)(=O)c1cccc(NC(=O)COc2ccc(F)cc2Br)c1	i	4.5	20.6*	2.1	-0.5	-0.8	1.3
CC(=O)c1ccc(NC(=O)CSc2nnc(-c3ccco3)c(-c3ccco3)n2)cc1	i	-22.5	-5.8	-0.6	-14.5	nt	nt
CCO[C@H]1OC(C(=O)NCc2ccccc2)=C[C@@H](c2cn(C(C)=O)c3ccccc23)[C@@H]1CCCO	i	3.3	25.5*	3.2	-1.4	4.3	1.9
COc1ccc(Nc2nc(-c3ccccc3O)nc3ccccc23)cc1	i	-146.8	21.3*	4.8	-104.4	9.8	2.8
S=C(Nc1ccc(Oc2ccccc2)cc1)N1CCN(c2ccccn2)CC1	i	1.6	22.2*	5.4	0.4	1.6	-0.6
COc1cccc(NC(=S)NNC(=O)c2ccccc2OC(F)F)c1	i	0.9	20.9*	6.5	9.4	1.0	0.3
COC(=O)[C@]12C[C@H](CC(=O)NCc3cccs3)C(=O)N(Cc3cccc4ccccc34)C1=C[C@H](C1CCCC1)O[C@@H]2C	nt	2.6	20.6*	4.3	0.8	8.7	3.4
Cc1ccccc1Nc1nc(Nc2ccccc2C)nc(SC2=NCCS2)n1	i	4.1	19.8*	7.0	8.2	5.7	1.6
COC(=O)Cc1ccc(OC2(C)CCN(Cc3ccccc3OC(F)F)C2)cc1 (configuration not stated)	nt	3.3	-12.4	-3.3	2.8	nt	nt
SMILES	Rce1 inhib	PLC-beta3 inh	ADAM10 inh	ADAM17 inh	PLC-gamma1 inh	ADAM10 confirm	ADAM17 counter
CSc1ccc(CN(C)C(=O)c2ccc(S(=O)(=O)Nc3ccccc3)cc2)cc1	i	-4.0	20.7*	5.8	5.8	0.7	0.2
Cc1ccc(C)c(NS(=O)(=O)c2cc(C(=O)NCCC3=CCCCC3)ccc2C)c1	i	-1.8	20.1*	6.8	-0.5	4.4	1.6
CC(C)C1C(=O)N(Cc2cn(CCC3OCCO3)nn2)CCS(=O)(=O)N1Cc1ccc(-c2ccccc2Cl)cc1 (configuration not stated)	nt	3.1	4.3	6.3	-1.8	nt	nt
COc1c2c(c(CCC(=O)O)c3c1C=CC(C)(C)O3)OC(C)(C)C=C2	nt	3.5	-10.9	-2.0	0.8	nt	nt
Cc1cc([N+](=O)[O-])nn1CC(=O)Nc1nccs1	i	0.4	0.3	0.4	3.9	nt	nt
Oc1ccc(-c2csc(Nc3ncccn3)n2)cc1	i	-4.3	3.0	-0.6	-1.2	nt	nt
C[C@@H]1CN([C@@H](C)CO)S(=O)(=O)c2ccc(Br)cc2O[C@H]1CN(C)C(=O)Nc1ccc(C(F)(F)F)cc1	nt	-0.6	21.5*	8.0	0.0	3.6	0.7
COc1cc(S(=O)(=O)Nc2ccccc2C)ccc1NC(=O)c1ccncc1	i	1.3	9.0	-1.3	1.0	nt	nt
Cc1ccc(Oc2c(C(N)=O)cc([N+](=O)[O-])cc2[N+](=O)[O-])cc1	i	-0.4	6.1	6.0	1.1	nt	nt
Cc1ccc(S(=O)(=O)N2CC(C)N(C(=O)N3CCOCC3)C2C)cc1 (configuration not stated)	i	-3.9	-6.6	-2.4	-0.5	nt	nt
Cc1ccc(-n2cc(CN3CCNC(=O)CC3)c(-c3ccc(F)cc3)n2)cc1	i	-6.9	6.6	3.1	4.6	nt	nt
